Results filed as inconclusive are left out. Active and inactive are the calls of the source. How the source made its calls: active means hit-call score of the fitted dose curve at least 0.9, where 1 is the maximum; inconclusive means response in the unintended direction; inactive means score below 0.9.

Experiment [1] concerns the target Cellular tumor antigen p53 (Homo sapiens) (UniProt P04637). As to the kind of experiment: TOX21_p53_BLA_p2_ratio: Tox21 HCT-116 p53 Agonism Beta-lactamase Assay, Ratio, Phase 2 (AID 2283592). Summed up:
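Cleaved-to-uncleaved substrate ratio (460 vs 530 nm) measured in HCT116 cells with an inducible beta-lactamase reporter linked to p53 activity. Compounds incubated 16 h at 37C before 2 h room-temperature CCF4-AM loading.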

The target is the same in experiment [2]. Description: TOX21_p53_BLA_p3_ratio: Tox21 HCT-116 p53 Agonism Beta-lactamase Assay, Ratio, Phase 3 (AID 2283596). The procedure, abridged: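 Cells were seeded at 4000/well, rested 5 h at 37C, then dosed with DMSO compound solutions (217-fold dilution) for 16 h. CCF4-AM substrate was loaded for 2 h at room temperature, and the 460/530 nm emission ratio was fitted for gain of signal versus DMSO.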

Experiment [3] is described as follows: TOX21_p53_BLA_p4_viability: Viability Assessment in the Tox21 HCT-116 p53 Agonism Beta-lactamase Assay, Phase 4 (AID 2283597).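 Further: hits lower the luminescence signal meaning cytotoxicity.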 The procedure, abridged:
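Viability is taken as cellular ATP: after 16 h compound exposure of HCT116 cells and a 2 h room-temperature CCF4-AM substrate step, CellTiter-Glo reagent is added and luminescence is measured 30 min later.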

The nature of experiment [4]: TOX21_p53_BLA_p5_viability: Viability Assessment in the Tox21 HCT-116 p53 Agonism Beta-lactamase Assay, Phase 5 (AID 2283600). Summed up:
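Viability is taken from cellular ATP content, measured by luciferase luminescence in the same wells after the beta-lactamase ratio read. Cells are seeded at 4000 per well and exposed to DMSO-dissolved compounds, diluted 217-fold, for 16 h.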

Experiment [5] concerns the target Cellular tumor antigen p53 (Homo sapiens) (UniProt P04637). Description: TOX21_p53_BLA_p4_ratio: Tox21 HCT-116 p53 Agonism Beta-lactamase Assay, Ratio, Phase 4 (AID 2283601). Summed up: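 HCT-116 p53 beta-lactamase reporter cells (4000/well) preincubated 5 h, then compound (217-fold dilution of DMSO stock) for 16 h at 37C. CCF4-AM substrate added 2 h at room temperature; 460/530 nm emission ratio fitted upward versus DMSO.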

The target is the same in experiment [6]. Description: TOX21_p53_BLA_p5_ratio: Tox21 HCT-116 p53 Agonism Beta-lactamase Assay, Ratio, Phase 5 (AID 2283599). Summed up: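 HCT-116 p53-bla cells (4000/well) plated 5 h, dosed with compound (217-fold DMSO dilution) for 16 h at 37 C; CCF4-AM substrate 2 h at room temperature. Activity is the 460/530 nm emission ratio (405 nm excitation), fitted in gain-of-signal direction versus DMSO.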

Sequence of Cellular tumor antigen p53 (Homo sapiens) (P04637 whole entry, looked up): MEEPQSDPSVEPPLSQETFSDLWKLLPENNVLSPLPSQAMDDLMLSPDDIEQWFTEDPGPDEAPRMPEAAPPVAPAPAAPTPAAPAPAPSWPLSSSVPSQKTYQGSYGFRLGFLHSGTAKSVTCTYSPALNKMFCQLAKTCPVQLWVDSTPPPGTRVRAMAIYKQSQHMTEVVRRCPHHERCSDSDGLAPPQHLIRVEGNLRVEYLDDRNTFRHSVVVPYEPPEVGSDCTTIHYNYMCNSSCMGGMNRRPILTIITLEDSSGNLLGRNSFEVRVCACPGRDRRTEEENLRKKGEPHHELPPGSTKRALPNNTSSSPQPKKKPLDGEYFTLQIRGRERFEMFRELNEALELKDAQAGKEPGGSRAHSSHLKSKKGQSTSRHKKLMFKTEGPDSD

As for `NS(=O)(=O)c1ccc(C(=O)O)cc1`, the result in experiment [1], in experiment [2], in experiment [3], in experiment [4] and in experiment [5] was inactive.

With `O=C(O)CP(=O)(O)O`, the result in experiment [1], in experiment [2], in experiment [3], in experiment [4] and in experiment [5] was inactive.

`C1CCCNCCC1`: the result in experiment [1], in experiment [2], in experiment [3] and in experiment [5] was inactive.

As usually defined, the AC50 is the concentration giving half of the maximal activity seen. On to `O=C1CCCc2c1cc1ccc3cccc4ccc2c1c34`, for which the result in experiment [1], in experiment [3], in experiment [6] and in experiment [5] was inactive. For the same compound, in experiment [2], the AC50 is 62.5 µM (active).

On to `Cc1cc(C)cc([N+](=O)[O-])c1`, for which the outcome in experiment [1], in experiment [2], in experiment [3], in experiment [4] and in experiment [5] was inactive.

On to `C=Cc1ccccn1`, for which the result in experiment [1], in experiment [2], in experiment [3] and in experiment [5] was inactive.

`C[Si](Cl)(c1ccccc1)c1ccccc1`: the outcome in experiment [1], in experiment [2], in experiment [3], in experiment [6] and in experiment [5] was inactive.

Turning to `CC(=O)Nc1cccc(N)c1`, the AC50 in experiment [1] was 84.4 µM (active); in experiment [5] it was 79.2 µM (active). For the same compound, the result in experiment [2], in experiment [3] and in experiment [6] was inactive.

For the compound `CN1CCOC(c2ccccc2)c2ccccc2C1` (centres undefined), the outcome in experiment [1], in experiment [2], in experiment [3] and in experiment [5] was inactive.

Consider `CS(=O)(=O)c1ccc([C@@H](O)[C@@H](COC(=O)CN)NC(=O)C(Cl)Cl)cc1`, for which the outcome in experiment [1], in experiment [2], in experiment [3] and in experiment [4] was inactive.

Turning to `CCOC(=O)CCC(=O)O[C@H]1[C@H](O[C@@H]2[C@@H](C)[C@H](O[C@H]3C[C@@](C)(OC)[C@@H](O)[C@H](C)O3)[C@@H](C)C(=O)O[C@H](CC)[C@@](C)(O)[C@H](O)[C@@H](C)C(=O)[C@H](C)C[C@@]2(C)O)O[C@H](C)C[C@@H]1N(C)C`, the result in experiment [1], in experiment [2], in experiment [3] and in experiment [5] was inactive.

As for `CCOC(=O)CC(=O)C(=O)OCC`, the result in experiment [1], in experiment [2], in experiment [3] and in experiment [5] was inactive.

The record behind these values is PubChem BioAssay (EPA / NIEHS).
